Experimental data from PubChem BioAssay (Tox21).
Unmarked numbers belong to inactive results. Records with an inconclusive call do not appear. Where a call stands in place of a potency, no number is given. Calls of active or inactive are those of the source. Calls come from the whole dose curve; as a rule, active = well fitted curve in the direction sought with a large enough effect in the repeat runs; inconclusive = weak or mixed curves; inactive = no such curve, though single readings can be large; an effect the other way counts as inactive or inconclusive.

Legend:
[1] = Human pregnane X receptor (PXR) small molecule agonists, qHTS cell viability counter screen (AID 1346977); note: nearly all actives have a fitted effect of over 50% in size
Summary of the method: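 PXR-Luc HepG2 cells (2,000/well, 5% charcoal-stripped FBS) preincubated 5 hr, then exposed to compounds 24 hr at 37 C. Viability read in the same wells by CellTiter-Fluor fluorescence, reagent added at 23 hr, 1 hr incubation.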

[2] = Caspase-3/7 induction in HepG2 cells by small molecules, qHTS assay (AID 1346978); note: nearly all actives have a fitted effect of over 15% in size
Summary of the method: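 Wild-type HepG2 cells (2,000/well) were settled 5 h at 37 C, 5% CO2, then exposed to compounds in DMSO for 17 h. Caspase-3/7 activity was read by luminescence 30 min after adding Caspase-Glo 3/7 reagent at room temperature.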

[3] = Caspase-3/7 induction in CHO-K1 cells by small molecules, qHTS cell viability counter screen (AID 1346979); note: nearly all actives have a fitted effect of over 35% in size
Summary of the method: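 Wild-type CHO-K1 cells (1,500/well) treated with compound after 5 h plating; after 16 h at 37C, viability read as CellTiter-Fluor fluorescence following 1 h reagent incubation, in the same wells as the caspase read.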

[4] = Caspase-3/7 induction in CHO-K1 cells by small molecules, qHTS assay (AID 1346980); note: nearly all actives have a fitted effect of over 15% in size
Summary of the method: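 Wild-type cells were seeded at 1,500 per well and settled 5 hr at 37 C, 5% CO2, then exposed to DMSO-dissolved compounds for 17 hr. Caspase-Glo 3/7 reagent was added, and luminescence was read after 30min at room temperature.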

[5] = Caspase-3/7 induction in HepG2 cells by small molecules, qHTS cell viability counter screen (AID 1346981); note: series mostly up to about 92 µM; nearly all actives have a fitted effect of over 30% in size
Summary of the method: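 Wild-type HepG2 cells (2,000/well) were allowed to settle for 5 hr at 37 C, 5% CO2, then dosed with compounds in DMSO by pin transfer. After 16 hr at 37 C, CellTiter-Fluor was added and fluorescence read 1 hr later.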

[6] = molecular target: Nuclear receptor subfamily 1 group I member 2 (Homo sapiens) (UniProt O75469); test: Human pregnane X receptor (PXR) small molecule agonists, qHTS assay (AID 1346982); note: nearly all actives have a fitted effect of over 35% in size
Nuclear receptor subfamily 1 group I member 2 (Homo sapiens), sequence (O75469 whole entry, looked up): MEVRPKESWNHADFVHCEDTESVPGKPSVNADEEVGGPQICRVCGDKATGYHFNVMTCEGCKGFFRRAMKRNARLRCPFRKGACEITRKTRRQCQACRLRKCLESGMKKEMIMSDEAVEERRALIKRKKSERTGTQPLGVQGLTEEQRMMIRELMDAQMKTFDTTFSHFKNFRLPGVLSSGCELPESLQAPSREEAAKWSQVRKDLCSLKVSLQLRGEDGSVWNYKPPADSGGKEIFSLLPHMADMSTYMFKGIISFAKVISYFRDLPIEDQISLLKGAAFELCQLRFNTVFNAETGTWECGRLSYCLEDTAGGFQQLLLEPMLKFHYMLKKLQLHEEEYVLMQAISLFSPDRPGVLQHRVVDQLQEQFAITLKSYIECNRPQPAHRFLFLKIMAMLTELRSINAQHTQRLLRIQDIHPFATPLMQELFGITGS
Summary of the method: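 PXR-Luc HepG2 cells (CYP3A4 promoter-driven luciferase) were seeded in medium with 5% charcoal-stripped FBS, left 5 hr at 37 C, then exposed to compounds in DMSO for 24 hr. Luminescence was read after ONE-Glo addition.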

[7] = molecular target: Cytochrome P450 2C19 (Homo sapiens) (UniProt P33261); test: Cytochrome P450 Family 2 Subfamily C Member 19 (CYP2C19) small molecule antagonists: luciferase reporter qHTS assay (AID 1671197); note: nearly all actives have a fitted effect of over 65% in size; note: potency is the fitted concentration of half-maximal effect
Cytochrome P450 2C19 (Homo sapiens), sequence (P33261 whole entry, looked up): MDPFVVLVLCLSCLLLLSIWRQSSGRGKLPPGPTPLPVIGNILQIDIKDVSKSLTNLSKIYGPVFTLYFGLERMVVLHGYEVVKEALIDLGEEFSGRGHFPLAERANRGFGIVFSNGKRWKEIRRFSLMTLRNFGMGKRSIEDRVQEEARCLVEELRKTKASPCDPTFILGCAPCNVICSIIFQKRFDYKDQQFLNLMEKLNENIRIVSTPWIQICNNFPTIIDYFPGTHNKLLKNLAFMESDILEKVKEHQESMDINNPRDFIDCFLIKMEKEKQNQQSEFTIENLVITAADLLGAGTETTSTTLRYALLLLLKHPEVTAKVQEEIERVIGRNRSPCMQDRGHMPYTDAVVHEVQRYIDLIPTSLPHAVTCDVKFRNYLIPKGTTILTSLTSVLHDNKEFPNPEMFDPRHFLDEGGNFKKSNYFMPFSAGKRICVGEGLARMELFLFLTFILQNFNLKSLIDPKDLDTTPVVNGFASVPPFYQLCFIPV
Summary of the method: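 P450-Glo CYP2C19 screening system; proluciferin substrate; DMSO compound stocks; 10 min RT preincubation; NADPH regeneration, 1 h at 37C; luciferin detection reagent, 20 min RT; luminescence as RLU.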

[8] = molecular target: Cytochrome P450 2C9 (Homo sapiens) (UniProt P11712); test: Cytochrome P450 Family 2 Subfamily C Member 9 (CYP2C9) small molecule antagonists: luciferase reporter qHTS assay (AID 1671198); note: nearly all actives have a fitted effect of over 50% in size; note: potency is the fitted concentration of half-maximal effect
Cytochrome P450 2C9 (Homo sapiens), sequence (P11712 whole entry, looked up): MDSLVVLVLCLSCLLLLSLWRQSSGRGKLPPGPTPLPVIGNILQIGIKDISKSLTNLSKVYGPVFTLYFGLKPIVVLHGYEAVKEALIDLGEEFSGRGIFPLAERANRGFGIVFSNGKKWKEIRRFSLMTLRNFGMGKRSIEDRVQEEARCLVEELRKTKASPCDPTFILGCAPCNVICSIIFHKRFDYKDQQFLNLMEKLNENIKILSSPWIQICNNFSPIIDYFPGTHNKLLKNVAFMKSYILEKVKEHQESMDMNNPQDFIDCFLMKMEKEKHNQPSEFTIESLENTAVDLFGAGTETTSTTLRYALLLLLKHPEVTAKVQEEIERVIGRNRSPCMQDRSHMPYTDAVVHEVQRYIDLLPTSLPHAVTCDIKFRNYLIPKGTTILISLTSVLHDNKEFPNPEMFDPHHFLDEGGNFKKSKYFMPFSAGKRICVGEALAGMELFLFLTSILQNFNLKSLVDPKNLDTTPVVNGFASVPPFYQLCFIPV
Summary of the method: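 CYP2C9 activity was measured with a P450-Glo proluciferin substrate. Enzyme–substrate mix was held with compound for 10 min at room temperature, then NADPH regeneration solution was added for 1 h at 37C. Luciferin product was read as luminescence.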

[9] = molecular target: Cytochrome P450 1A2 (Homo sapiens) (UniProt P05177); test: Cytochrome P450 Family 1 Subfamily A Member 2 (CYP1A2) small molecule antagonists: luciferase reporter qHTS assay (AID 1671199); note: nearly all actives have a fitted effect of over 50% in size; note: potency is the fitted concentration of half-maximal effect
Cytochrome P450 1A2 (Homo sapiens), sequence (P05177 whole entry, looked up): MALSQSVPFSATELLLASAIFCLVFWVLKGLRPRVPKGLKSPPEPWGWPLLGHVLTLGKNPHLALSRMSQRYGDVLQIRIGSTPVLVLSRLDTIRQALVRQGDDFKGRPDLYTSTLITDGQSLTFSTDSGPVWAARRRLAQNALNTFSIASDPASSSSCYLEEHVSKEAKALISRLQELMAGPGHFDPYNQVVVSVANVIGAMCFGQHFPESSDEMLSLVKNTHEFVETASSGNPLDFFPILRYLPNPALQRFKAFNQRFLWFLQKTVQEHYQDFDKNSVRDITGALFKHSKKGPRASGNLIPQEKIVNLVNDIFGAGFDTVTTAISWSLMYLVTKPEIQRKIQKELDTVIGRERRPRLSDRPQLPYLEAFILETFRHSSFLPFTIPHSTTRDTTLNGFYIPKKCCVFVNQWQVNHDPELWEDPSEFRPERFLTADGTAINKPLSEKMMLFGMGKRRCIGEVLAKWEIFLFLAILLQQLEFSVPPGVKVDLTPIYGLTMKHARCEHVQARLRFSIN
Summary of the method: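 Human CYP1A2 activity measured with a P450-Glo proluciferin substrate; compounds in DMSO preincubated 10 min at room temperature with enzyme-substrate mix, then NADPH regeneration system added for 1 h. Luciferin detection reagent, 20 min, luminescence read.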

[10] = molecular target: Voltage-gated inwardly rectifying potassium channel KCNH2 (Homo sapiens) (UniProt Q12809); test: Human Ether-a-go-go-Related Gene (hERG) channel small molecule antagonists: fluorescence cell-based qHTS assay (AID 1671200);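 note: hERG-expressing U2OS cells given a thallium stimulus after FluxOR II dye loading; series mostly up to about 77 µM; nearly all actives have a fitted effect of over 50% in size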
Voltage-gated inwardly rectifying potassium channel KCNH2 (Homo sapiens), sequence (Q12809 whole entry, looked up): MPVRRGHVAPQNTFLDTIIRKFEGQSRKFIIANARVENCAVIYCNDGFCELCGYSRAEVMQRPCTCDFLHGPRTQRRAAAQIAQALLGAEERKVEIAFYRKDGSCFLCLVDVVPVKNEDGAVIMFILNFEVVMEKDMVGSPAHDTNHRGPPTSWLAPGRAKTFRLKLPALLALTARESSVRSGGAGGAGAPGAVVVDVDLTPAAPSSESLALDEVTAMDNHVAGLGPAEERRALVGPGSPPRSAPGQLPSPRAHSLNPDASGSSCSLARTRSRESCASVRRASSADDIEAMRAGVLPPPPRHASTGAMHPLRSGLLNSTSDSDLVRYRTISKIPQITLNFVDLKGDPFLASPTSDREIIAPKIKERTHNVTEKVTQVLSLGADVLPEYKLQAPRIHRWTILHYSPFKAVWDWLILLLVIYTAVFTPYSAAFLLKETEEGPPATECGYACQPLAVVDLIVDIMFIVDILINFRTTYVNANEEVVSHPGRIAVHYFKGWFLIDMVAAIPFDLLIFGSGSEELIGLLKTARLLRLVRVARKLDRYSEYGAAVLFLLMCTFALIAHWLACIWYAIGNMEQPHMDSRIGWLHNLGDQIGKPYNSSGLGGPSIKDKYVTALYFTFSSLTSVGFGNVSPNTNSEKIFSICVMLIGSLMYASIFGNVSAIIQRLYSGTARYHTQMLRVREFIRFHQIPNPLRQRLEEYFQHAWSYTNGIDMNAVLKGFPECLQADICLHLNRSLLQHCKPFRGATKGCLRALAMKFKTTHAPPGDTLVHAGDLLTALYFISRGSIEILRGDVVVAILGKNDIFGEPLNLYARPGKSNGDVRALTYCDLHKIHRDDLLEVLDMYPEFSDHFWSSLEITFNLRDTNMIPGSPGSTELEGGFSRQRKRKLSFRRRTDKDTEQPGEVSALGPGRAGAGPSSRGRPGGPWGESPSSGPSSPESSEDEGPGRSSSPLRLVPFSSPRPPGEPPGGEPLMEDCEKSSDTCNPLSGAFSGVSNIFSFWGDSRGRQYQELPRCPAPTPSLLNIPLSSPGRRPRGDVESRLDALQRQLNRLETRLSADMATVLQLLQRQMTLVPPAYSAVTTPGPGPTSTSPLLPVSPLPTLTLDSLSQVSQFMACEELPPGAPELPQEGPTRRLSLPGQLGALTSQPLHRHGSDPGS
Summary of the method: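 hERG-U2OS cells plated overnight at 37 C, loaded with FluxOR II dye 1 h at RT in dark; after 10 min, thallium stimulus added. Fluorescence (480/540 nm) read kinetically for 2 min at 1 s intervals.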

[11] = molecular target: Cytochrome P450 3A4 (Homo sapiens) (UniProt P08684); test: Cytochrome P450 Family 3 Subfamily A Member 4 (CYP3A4) small molecule antagonists: luciferase reporter qHTS assay (AID 1671201)
Cytochrome P450 3A4 (Homo sapiens), sequence (P08684 whole entry, looked up): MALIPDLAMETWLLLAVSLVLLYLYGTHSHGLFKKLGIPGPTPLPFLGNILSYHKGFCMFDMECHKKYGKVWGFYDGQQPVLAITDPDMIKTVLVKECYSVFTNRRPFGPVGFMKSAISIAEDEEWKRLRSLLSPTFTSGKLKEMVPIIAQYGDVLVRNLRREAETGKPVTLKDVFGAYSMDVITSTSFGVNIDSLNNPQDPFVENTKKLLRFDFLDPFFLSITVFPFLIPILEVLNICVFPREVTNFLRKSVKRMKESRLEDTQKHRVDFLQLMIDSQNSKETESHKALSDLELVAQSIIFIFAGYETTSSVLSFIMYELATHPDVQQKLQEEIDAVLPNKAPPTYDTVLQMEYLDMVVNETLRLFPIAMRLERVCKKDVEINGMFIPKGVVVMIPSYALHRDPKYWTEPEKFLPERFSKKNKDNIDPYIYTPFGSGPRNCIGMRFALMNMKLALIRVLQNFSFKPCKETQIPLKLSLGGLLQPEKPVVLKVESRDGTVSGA
Summary of the method: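 P450-Glo CYP3A4 luminescent assay: compounds preincubated 10 min at room temperature with enzyme and proluciferin substrate, NADPH regeneration added, 1 h room-temperature reaction, stopped with luciferin detection reagent; luminescence read after 20 min. Ketoconazole positive control.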

[12] = molecular target: Cytochrome P450 2D6 (Homo sapiens) (UniProt P10635); test: Cytochrome P450 Family 2 Subfamily D Member 6 (CYP2D6) small molecule antagonists: luciferase reporter qHTS assay (AID 1671196); note: nearly all actives have a fitted effect of over 50% in size; note: potency is the fitted concentration of half-maximal effect
Cytochrome P450 2D6 (Homo sapiens), sequence (P10635 whole entry, looked up): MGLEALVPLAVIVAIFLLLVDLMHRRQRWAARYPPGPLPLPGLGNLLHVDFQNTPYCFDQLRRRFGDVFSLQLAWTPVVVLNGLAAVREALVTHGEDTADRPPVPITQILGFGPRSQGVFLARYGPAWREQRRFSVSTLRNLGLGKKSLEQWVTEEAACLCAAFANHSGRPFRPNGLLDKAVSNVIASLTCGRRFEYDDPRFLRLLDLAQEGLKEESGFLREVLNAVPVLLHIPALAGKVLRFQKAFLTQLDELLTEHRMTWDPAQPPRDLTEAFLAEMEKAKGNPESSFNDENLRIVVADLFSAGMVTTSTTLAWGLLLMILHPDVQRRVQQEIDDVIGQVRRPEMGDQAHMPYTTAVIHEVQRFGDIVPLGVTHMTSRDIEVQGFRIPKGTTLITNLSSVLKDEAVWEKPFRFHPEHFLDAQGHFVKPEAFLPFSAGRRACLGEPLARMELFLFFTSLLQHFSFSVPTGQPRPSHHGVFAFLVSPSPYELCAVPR
Summary of the method: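 CYP2D6 enzyme–substrate mix was held with compound for 10 min at room temperature, then NADPH regeneration solution was added and the reaction ran 1 h at room temperature. Luciferin product was detected by luminescence after 20 min with detection reagent.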

[13] = molecular target: Nuclear receptor subfamily 1 group I member 2 (Rattus norvegicus) (UniProt Q9R1A7); test: Rat pregnane X receptor (rPXR) activation by small molecules, qHTS assay (AID 1346983); conditions: rPXR luciferase reporter cells, One-Glo luminescence, 24 h; max activation: hits give high values; note: nearly all actives have a fitted effect of over 20% in size; note: potency is the fitted concentration of half-maximal effect
Nuclear receptor subfamily 1 group I member 2 (Rattus norvegicus), sequence (Q9R1A7 whole entry, looked up): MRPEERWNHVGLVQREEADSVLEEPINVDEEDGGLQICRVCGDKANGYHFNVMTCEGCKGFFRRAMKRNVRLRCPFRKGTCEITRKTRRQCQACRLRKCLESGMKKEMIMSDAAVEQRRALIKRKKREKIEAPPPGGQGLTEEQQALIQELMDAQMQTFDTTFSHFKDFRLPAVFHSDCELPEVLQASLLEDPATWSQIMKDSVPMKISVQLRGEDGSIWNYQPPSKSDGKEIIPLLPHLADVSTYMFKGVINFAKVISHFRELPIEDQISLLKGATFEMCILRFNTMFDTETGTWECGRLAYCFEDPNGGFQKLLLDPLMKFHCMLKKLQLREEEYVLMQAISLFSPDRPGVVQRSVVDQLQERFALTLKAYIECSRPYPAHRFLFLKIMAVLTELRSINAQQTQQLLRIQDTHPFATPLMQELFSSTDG
Summary of the method: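 Cell-based rPXR luciferase reporter assay, 2,000 cells per well, rested 5hr at 37 C before compound addition in DMSO, then 24 hr at 37 C. One-Glo reagent was added and luminescence read after 30 min at room temperature.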

[14] = molecular target: Nuclear receptor subfamily 1 group I member 2 (Homo sapiens) (UniProt O75469); test: CYP3A4 induction through human pregnane X receptor (PXR) by small molecules, qHTS assay (AID 1346984); note: nearly all actives have a fitted effect of over 40% in size
Summary of the method: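 DPX-2 cells (HepG2 co-transfected with PXR and CYP3A4 promoter-luciferase) treated with compounds 24 h at 37C; luciferin-IPA CYP3A4 substrate 3uM final added for 3 h, then One-Glo; luminescence read. qHTS format.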

[15] = molecular target: Nuclear receptor subfamily 1 group I member 2 (Homo sapiens) (UniProt O75469); test: Human pregnane X receptor (PXR) activation by small molecules, qHTS assay (AID 1346985); note: potency is the fitted concentration of half-maximal effect; nearly all actives have a fitted effect of over 40% in size
Summary of the method: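 DPX-2 cells (HepG2 co-transfected with a PXR response element and a CYP3A4-promoter luciferase construct) were seeded at 2,000 per well, rested 5 hr at 37C, then exposed to DMSO-dissolved compounds for 24 hr. Activation was read as luciferase luminescence.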

With `COc1ccccc1OCC1CNC(=O)O1` (centres undefined) the Potency [1] was “inactive”, the outcome [2] was “inactive” and the Potency [3] was “inactive”. For the same compound, the outcome [4] was “inactive”, the Potency [5] was “inactive” and the Potency [6] was “inactive”. The Potency [7] was “inactive”, the Potency [8] was “inactive” and the Potency [9] was “inactive”. For the same compound, the Potency [10] was “inactive” and the Potency [11] was “inactive”.
For `CCN1CCOCC1`, the Potency [1] was “inactive”, the outcome [2] was “inactive” and the Potency [3] was “inactive”. The outcome [4] was “inactive”, the Potency [5] was “inactive” and the Potency [6] was “inactive”. The Potency [12] was 6.21 µM (active), the Potency [7] was 22 µM (active) and the Potency [9] was 39.2 µM (active). For the same compound, the Potency [10] was “inactive” and the Potency [11] was “inactive”.
For `Clc1cc(Cl)c(Cl)nc1Cl`, the Potency [1] was “inactive”, the outcome [2] was “inactive” and the Potency [3] was “inactive”. The outcome [4] was “inactive”, the Potency [5] was “inactive” and the Potency [6] was “inactive”. The Potency [7] was “inactive”, the Potency [8] was “inactive” and the Potency [10] was “inactive”. The Potency [11] was “inactive”.
With `c1ccc2sc(SN3CCOCC3)nc2c1` the Potency [1] was “inactive”, the outcome [2] was “inactive” and the Potency [3] was “inactive”. For the same compound, the outcome [4] was “inactive”, the Potency [5] was “inactive” and the Potency [13] was 28.2 µM (active). For the same compound, the Potency [14] was “inactive”, the Potency [15] was 10 µM (active) and the Potency [7] was 17.4 µM (active). The Potency [8] was 17.4 µM (active) and the Potency [10] was “inactive”.
For `C=CC(=O)OCCCl`, the Potency [1] was “inactive”, the outcome [2] was “inactive” and the Potency [3] was “inactive”. For the same compound, the outcome [4] was “inactive”, the Potency [5] was “inactive” and the Potency [6] was “inactive”. The Potency [7] was 81.5 µM (active), the Potency [8] was “inactive” and the Potency [9] was 40.8 µM (active). The Potency [10] was “inactive” and the Potency [11] was “inactive”.
With `NCCCC[C@H](N[C@@H](CCc1ccccc1)C(=O)O)C(=O)N1CCC[C@H]1C(=O)O` the Potency [1] was “inactive”, the outcome [2] was “inactive” and the Potency [3] was “inactive”. For the same compound, the outcome [4] was “inactive”, the Potency [5] was “inactive” and the max activation [13] was -3.44%. The Potency [12] was “inactive”, the Potency [7] was “inactive” and the Potency [8] was “inactive”.
In the case of `CC12CCC(C(=O)C1=O)C2(C)C` (centres undefined), the Potency [1] is reported as “inactive”, the outcome [2] is reported as “inactive” and the Potency [3] is reported as “inactive”. For the same compound, the outcome [4] was “inactive”, the Potency [5] was “inactive” and the Potency [6] was “inactive”. The Potency [7] was “inactive”, the Potency [8] was “inactive” and the Potency [10] was “inactive”. The Potency [11] was “inactive”.
For `O=C(O)CC(C(=O)O)S(=O)(=O)O` (centres undefined), the Potency [1] was “inactive”, the outcome [2] was “inactive” and the Potency [3] was “inactive”. For the same compound, the outcome [4] was “inactive”, the Potency [5] was “inactive” and the Potency [6] was “inactive”. For the same compound, the Potency [7] was 8.94 µM (active), the Potency [8] was “inactive” and the Potency [9] was 31.7 µM (active). For the same compound, the Potency [10] was “inactive” and the Potency [11] was “inactive”.
